Data as given in PubChem BioAssay AID1159580 (chemical genetic matrix, 2015).
Values joined by “and” are separate entries in the source; they are usually repeats but may differ in a detail not shown here. Equal values may be shown once. Among all 5,500 compounds or so, about 2,000 (36%) were called active. Roughly 18% stayed inconclusive and do not appear here. No stated cut-off is given here; in the data, active means normalized growth mostly below about 0.91 (no sharp cut-off); inconclusive means no clear call, values can overlap the other calls; inactive means mostly above about 0.92. The list shows a part of the results.

Assay: chemical genetic growth profiling, strain panel (AID 1159580);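 further: tested at 20 µM; growth read once vehicle control cultures reached saturation at 30 °C; 1 = growth at the plate median or of vehicle wells; lower values mean less growth of the strain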
Conditions: S. cerevisiae deletion strains, growth OD

Measured: normalized growth

CC(=O)N[C@@H](CC(C)C)C(=O)O
inactive: locus YAL013W, strain DEP1, active compounds read low 0.983 | locus YAL021C, strain ccr4, active compounds read low 1 | locus YAL026C, strain drs2, active compounds read low 0.989 | locus YAL030W, strain snc1, active compounds read low 1 | locus YBL061C, strain skt5, active compounds read low 0.986 | locus YBR009C, strain hhf1, active compounds read low 0.99 | locus YBR021W, strain FUR4, active compounds read low 1 | locus YBR023C, strain chs3, active compounds read low 1 | locus YBR171W, strain sec66, active compounds read low 0.981 | locus YBR229C, strain ROT2, active compounds read low 0.996 | locus YBR231C, strain swc5, active compounds read low 0.972 | locus YBR279W, strain paf1, active compounds read low 1 | locus YCL011C, strain gbp2, active compounds read low 1.01 | locus YCL016C, strain dcc1, active compounds read low 0.995 | locus YCL029C, strain bik1, active compounds read low 0.97 | locus YCL069W, strain vba3, active compounds read low 0.996 | locus YCR088W, strain abp1, active compounds read low 1 | locus YDL005C, strain med2, active compounds read low 0.991 | locus YDL035C, strain GPR1, active compounds read low 0.985 | locus YDL040C, strain nat1, active compounds read low 0.988 | locus YDL074C, strain BRE1, active compounds read low 1.02 | locus YDL101C, strain DUN1, active compounds read low 0.994 | locus YDL134C, strain PPH21, active compounds read low 0.987 | locus YDL185W, strain tfp1, active compounds read low 0.944 | locus YDL192W, strain arf1, active compounds read low 0.986 | locus YDR001C, strain nth1, active compounds read low 1 | locus YDR069C, strain doa4, active compounds read low 0.971 | locus YDR101C, strain arx1, active compounds read low 0.989 | locus YDR137W, strain rgp1, active compounds read low 1 | locus YDR150W, strain NUM1, active compounds read low 0.983 | locus YDR159W, strain sac3, active compounds read low 0.961 | locus YDR162C, strain NBP2, active compounds read low 0.981 | locus YDR195W, strain ref2 0.948 | locus YDR297W, strain sur2, active compounds read low 0.991 | locus YDR318W, strain mcm21, active compounds read low 0.97 | locus YDR334W, strain swr1, active compounds read low 0.989 | locus YDR335W, strain msn5, active compounds read low 0.987 | locus YDR388W, active compounds read low 0.989 | locus YDR392W, strain spt3, active compounds read low 1.02 | locus YDR502C, strain sam2, active compounds read low 0.972 | locus YEL003W, strain gim4, active compounds read low 0.989 | locus YEL037C, strain rad23, active compounds read low 0.994 | locus YEL061C, strain CIN8 (second series), active compounds read low 0.986 | locus YEL061C, strain CIN8, active compounds read low 0.993 | locus YER015W, strain faa2, active compounds read low 0.993 | locus YER016W, strain bim1, active compounds read low 1.01 | locus YER110C, active compounds read low 0.97 | locus YER111C, strain swi4, active compounds read low 0.988 | locus YER155C, strain BEM2 (second series), active compounds read low 0.98 | locus YER155C, strain BEM2, active compounds read low 0.992 | locus YER167W, strain BCK2, active compounds read low 0.98 | locus YFR010W, strain ubp6, active compounds read low 0.98 | locus YGL078C, strain dbp3, active compounds read low 0.975 | locus YGL086W, strain mad1, active compounds read low 0.996 | locus YGL167C, strain pmr1, active compounds read low 0.972 | locus YGL173C, strain kem1, active compounds read low 0.97 | locus YGL227W, strain vid30, active compounds read low 0.98 | locus YGL240W, strain doc1, active compounds read low 0.972 | locus YGL248W, strain PDE1, active compounds read low 1.01 | locus YGL253W, strain hxk2, active compounds read low 0.986 | locus YGR135W, strain pre9, active compounds read low 0.945 | locus YGR252W, strain gcn5, active compounds read low 1 | locus YHR013C, strain ard1, active compounds read low 1.01 | locus YHR027C, strain rpn1, active compounds read low 1 | locus YHR030C, strain SLT2, active compounds read low 0.975 and 1.04 | locus YHR079C, strain IRE1 (second series), active compounds read low 0.985 | locus YHR079C, strain IRE1, active compounds read low 1.02 | locus YHR094C, strain hxt1, active compounds read low 0.984 | locus YHR129C, strain ARP1, active compounds read low 0.992 | locus YHR142W, strain chs7, active compounds read low 0.992 | locus YHR200W, strain rpn10, active compounds read low 0.978 | locus YIL066C, strain RNR3, active compounds read low 1.01 | locus YIL073C, strain SPO22, active compounds read low 0.849 | locus YIL125W, strain kgd1, active compounds read low 0.992 | locus YIR030C, strain dcg1, active compounds read low 0.969 | locus YJL092W, strain hpr5, active compounds read low 0.989 | locus YJL095W, strain BCK1 (second series), active compounds read low 0.98 | locus YJL095W, strain BCK1, active compounds read low 1.04 and 1.03 | locus YJL115W, strain asf1, active compounds read low 1 | locus YJL129C, strain trk1, active compounds read low 0.959 | locus YJL134W, strain LCB3, active compounds read low 0.984 | locus YJL154C, strain vps35, active compounds read low 0.994 | locus YJL164C, strain tpk1, active compounds read low 1.01 | locus YJL166W, strain qcr8, active compounds read low 0.972 | locus YJL168C, strain set2, active compounds read low 0.997 | locus YJL187C, strain SWE1 (second series), active compounds read low 1.02 | locus YJR043C, strain POL32, active compounds read low 1.02
